IL1B secr inh: blocks inflammasome-driven IL-1 beta release. hit rate 4.7% among 360,000. THP-1 LPS/ATP IL-1B secretion, AlphaLISA, 16 h; hits give low values. activity change, % at 57.5 µM. AID 743279; in the data active = activity change below about -50%; inconclusive = mostly about -30% to -49%
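THP-1 cells pretreated 1 hr with compounds (up to 57.5 uM final), then stimulated with LPS (250 ng/mL final) plus ATP (1.25 mM final); secreted IL-1B measured by AlphaLISA after 16 hr, decreased signal indicating inhibition.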
TDP1 cell noCPT: qHTS for Inhibitors of human tyrosyl-DNA phosphodiesterase 1 (TDP1): qHTS in cells in absence of CPT; hit rate 15% among 420,000; Potency, µM (titrated, usually from 46.2 µM), for the others: at the top dose activity change, negative = growth inhibition, most hits filed as inhibitors; DT40 Tdp1-/- hTDP1 cells, no CPT, ATP luminescence, 48 h; note: potency is the fitted concentration of half-maximal effect; nearly all actives have a fitted effect of over 55% in size
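Growth of hTDP1-complemented DT40 Tdp1-knockout cells is measured by ATP luminescence after at least 48 hr compound exposure at 37 °C, with DMSO substituting for the 20 nM CPT used in the parallel screen.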
TDP1 cell CPT: growth inhibition of DT40 Tdp1-/-;hTDP1 cells with camptothecin (screen for TDP1 inhibitors); AID 686979; hit rate 12% among 420,000; Potency, µM (doses to about 46.2 µM), inactives show at the highest dose activity change, negative = growth inhibition, usual class: inhibitors; chicken DT40 Tdp1-/-;hTDP1 cells + 20 nM CPT, ATP luminescence, 48 h; note: potency is the fitted concentration of half-maximal effect; nearly all actives have a fitted effect of over 55% in size
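Cell growth measured by CellTiter-Glo luminescence after a minimum 48 h, 37 C compound exposure with 20 nM CPT in Tdp1-knockout DT40 cells stably expressing hTDP1, seeded 400/well; qHTS titration format.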
Giardia kill: Giardia lamblia killing | hit rate 0.15% among 340,000 | activity change, % at 7.66 µM, hits read low | AID 540267 | Giardia lamblia trophozoite viability; in the data active = activity change below about -80%; inconclusive = between about -30% and that limit;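 note: parasites exposed to compound for two days anaerobically before the ATP read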
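Luminescence from cellular ATP indicates surviving trophozoites (100 cells/well) following 48 hrs anaerobic compound treatment at 37 deg C; signal develops 15-30 min at room temperature.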
TDP1 block: blocks human tyrosyl-DNA phosphodiesterase 1 | recombinant TDP1, AlphaScreen DNA substrate cleavage | hit rate 0.28% among 350,000 | AID 485290 | Potency, µM (titrated, usually from 130 µM), inactives show at the highest dose activity change, negative = inhibition, most hits filed as inhibitors | Q9NUW8; note: potency is the fitted concentration of half-maximal effect; nearly all actives have a fitted effect of over 40% in size
Target sequence (Q9NUW8 whole entry, looked up): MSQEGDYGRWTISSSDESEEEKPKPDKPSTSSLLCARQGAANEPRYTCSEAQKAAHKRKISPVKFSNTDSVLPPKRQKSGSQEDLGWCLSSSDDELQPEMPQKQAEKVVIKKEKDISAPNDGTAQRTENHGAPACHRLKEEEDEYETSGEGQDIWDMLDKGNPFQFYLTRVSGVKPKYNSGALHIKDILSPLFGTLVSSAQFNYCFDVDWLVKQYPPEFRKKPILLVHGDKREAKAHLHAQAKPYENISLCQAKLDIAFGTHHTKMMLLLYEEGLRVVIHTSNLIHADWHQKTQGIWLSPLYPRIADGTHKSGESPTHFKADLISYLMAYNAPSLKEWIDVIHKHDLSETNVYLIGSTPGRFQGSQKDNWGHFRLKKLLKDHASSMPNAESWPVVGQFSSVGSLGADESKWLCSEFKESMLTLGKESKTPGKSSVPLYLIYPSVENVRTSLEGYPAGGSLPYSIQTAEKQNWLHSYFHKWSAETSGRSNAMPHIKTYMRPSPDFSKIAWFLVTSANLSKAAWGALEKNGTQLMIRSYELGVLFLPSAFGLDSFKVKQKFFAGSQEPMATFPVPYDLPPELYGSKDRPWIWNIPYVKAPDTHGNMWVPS
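Compounds were preincubated with Tdp1 (1 nM final) for 15 min at room temperature before substrate (15 nM final) started a 5 min reaction; beads (10 ug/ml final) were then added for 10 min before AlphaScreen detection.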
ELG1 DNA repair: blocks ELG1-dependent DNA repair in HEK293T cells; HEK293T ELG1-luciferase reporter, luminescence, 16 h; DNA damage induced by 5-fluorouridine; Potency, µM (doses to about 46.1 µM), without a hit: top-dose activity change, negative = inhibition, usual class: inhibitors; hit rate 2.3% among 330,000; note: potency is the fitted concentration of half-maximal effect; nearly all actives have a fitted effect of over 55% in size
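5-Fluorouridine DNA damage + compound/DMSO, 2,000 cells/well, 16 h, 37 °C/5% CO2. ONE-Glo, 30 min RT, luminescence. Readout = decrease in reporter signal.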
Starred values were filed as active, the others as inactive; ? = inconclusive; / = no result shown; [ ] = dose if it differs, or a comment. In the library only some 19% were active in any assay of this set; here they are far more common. Unless noted, calls come from the whole dose curve; as a rule, active = well fitted curve in the direction sought with a large enough effect; inconclusive = small, poorly fitted or top-dose-only effect, or another doubt; inactive = no such curve, though single readings can be large; an effect the other way counts as inactive or inconclusive. % is set by controls: 0 for no effect and ±100 for the full control effect.

SMILES	IL1B secr inh	TDP1 cell noCPT	TDP1 cell CPT	Giardia kill	TDP1 block	ELG1 DNA repair
Cc1cc(/C=N/NC(=O)c2ccccn2)c(C)n1-c1cccc([N+](=O)[O-])c1	-16	?	-3%	-18	3%	?
Cc1ccc(NC(=O)c2ccc3nc(Cc4ccccc4)oc3c2)cc1F	/	-14%	?	/	4%	/
O=C(C1CC1)N1N=C(c2ccncc2)CC1(O)C(F)(F)F (centres undefined)	0	-16%	2%	4	1%	2%
CCc1cc(=O)oc2cc(C)cc(OCC(=O)NCc3ccncc3)c12	0	9%	4%	-3	2%	13%
O=C(COc1ccccc1F)OCc1cc(=O)n2nc(C3CC3)sc2n1	/	-1%	-17%	/	3%	/
CSc1ncc(CN2CCCC(C(=O)c3ccc(C(C)(C)C)cc3)C2)cn1 (centres undefined)	21	23µM*	16µM*	26	4%	22%
O=C(CCNC(=O)c1ccc(Br)cc1)Nc1cccc(S(=O)(=O)N2CCCCCC2)c1	-18	?	13µM*	-6	2%	?
COC(=O)c1cccc(CSc2nc3ccccc3[nH]2)c1	3	16µM*	?	?	1%	?
O=C(Nc1cccc(F)c1)N1CC[C@@]2(CCCN(C(=O)c3csnn3)C2)C1	/	-8%	13%	/	/	/
CSCCC1NC(=O)N(C(C)C(=O)Nc2cc(Cl)cc(Cl)c2)C1=O (centres undefined)	-14	-18%	0%	5	5%	19%
CC/C(=N/NC(=O)c1ccccc1O)c1c(C)[nH]n(-c2ccccc2)c1=O	136	1.8µM*	2.1µM*	-17	/	/
CCOC(=O)[C@]12CCCC=C1N(Cc1ccco1)C(=O)[C@H](CC(=O)N1CCC(c3ccccc3)CC1)C2	7	?	?	/	/	/
CC1C(=O)Nc2ccccc2N1C(=O)c1ccc(O)cc1 (centres undefined)	-19	5%	5%	-4	/	-6%
Cc1cc(C)cc(NC(=O)CN(Cc2ccccc2)S(C)(=O)=O)c1	0	13µM*	?	18	2%	-7%
CSc1ccc(/C=C2\CCn3c2nc2cc(C(=O)O)ccc2c3=O)cc1	51	?	?	-9	/	0%
COc1ccc(N2C(=O)CC(Sc3nc(C)cc(C)c3C#N)C2=O)cc1 (centres undefined)	1	-17%	-2%	0	0%[56.1 µM]	?
CC1CCCC(NC(=O)c2cccs2)C1C (centres undefined)	-1	?	-22%	3	1%	14%
COc1cc(OC)c(C2=NOC(C(=O)Nc3cc(C)nn3-c3ccccc3)C2)cc1Cl (centres undefined)	-8	-10%	-21%	-16	7%	-13%
COc1ccc(CNC(=O)N[C@H](C(=O)O)C(C)C)cc1OC	0	13%	1%	-20	0%	0%
Cc1ccc(N2C(=O)C3C4C=CC(CNC(=S)N5CCN(c6cccc(C)c6)C(C)C5)(O4)C3C2=O)cc1 (centres undefined)	27	4.6µM*	9.2µM*	15	8%	3%
COc1cccc(-c2nn(C)c3sc(C(=O)NCc4ccco4)cc23)c1	-56*	-27%	21µM*	14	9%	?
COc1cccc(-c2oc3c(c2C#CC2(N)CCCCC2)C(O)CCC3)c1 (centres undefined)	-11	18µM*	18µM*	/	/	/
Cc1ccc(CNc2nc(CN3CCN(C=O)CC3)nc3ccccc23)o1	/	-28%	-10%[9.04 µM]	/	/	/
CCc1ccc(OCCCCN(C)Cc2ccccc2)cc1	?	29µM*	?	-9	/	-12%
CCc1cc(C(=O)N2CCCC(CNC(=O)c3ccc(-c4ccccc4)cc3)C2)no1 (centres undefined)	-23	16µM*	?	-3	5%	?
CC(C)c1ccc(OCC(=O)Nc2ccc(OC(F)(F)F)cc2)cc1	-4	-28%	-11%	-7	0%	11%
